PubChem BioAssay (NCATS)
Results filed as inconclusive are left out. Entries that show only a call come without a potency. The source made the active and inactive calls. Calls follow the shape of the dose curve; as a rule, active = well fitted curve in the direction sought with a large enough effect; inconclusive = small, poorly fitted or top-dose-only effect, or another doubt; inactive = no such curve, though single readings can be large; an effect the other way counts as inactive or inconclusive.

Columns and labels:
[1] = molecular target: Tyrosine-protein kinase Yes (Homo sapiens) (UniProt P07947); assay: qHTS for small molecule inhibitors of Yes1 kinase: Primary Screen (AID 686947); also: nearly all actives have a fitted effect of over 60% in size; also: potency is read from the fitted curve at half-maximal effect
How it was run: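 ADP-Glo luminescence readout; final 4 nM Yes1, 0.1 mM ATP, 0.3 mg/mL poly(E4Y), Tris pH 7.5, MgCl2, DTT, Brij-35. 20 min compound preincubation, 60 min reaction at RT. Normalized to DMSO wells with and without enzyme.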

[2] = qHTS for small molecule inhibitors of Yes1 kinase: Counter Assay (AID 686950);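 also: no kinase present so only ADP-Glo detection of a fixed ADP amount is tested; luminescence from ADP-Glo reporting ADP in a fixed ATP and ADP mixture; series mostly up to about 77 µM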
How it was run: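 Enzyme-free ADP-Glo interference check: compounds were preincubated 20 min in buffer, then an ATP/ADP mix (0.08 mM ATP, 0.02 mM ADP final) was added for 60 min at room temperature before two-step ADP-Glo luminescence detection.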

Chain of Tyrosine-protein kinase Yes (Homo sapiens) (P07947 whole entry, looked up): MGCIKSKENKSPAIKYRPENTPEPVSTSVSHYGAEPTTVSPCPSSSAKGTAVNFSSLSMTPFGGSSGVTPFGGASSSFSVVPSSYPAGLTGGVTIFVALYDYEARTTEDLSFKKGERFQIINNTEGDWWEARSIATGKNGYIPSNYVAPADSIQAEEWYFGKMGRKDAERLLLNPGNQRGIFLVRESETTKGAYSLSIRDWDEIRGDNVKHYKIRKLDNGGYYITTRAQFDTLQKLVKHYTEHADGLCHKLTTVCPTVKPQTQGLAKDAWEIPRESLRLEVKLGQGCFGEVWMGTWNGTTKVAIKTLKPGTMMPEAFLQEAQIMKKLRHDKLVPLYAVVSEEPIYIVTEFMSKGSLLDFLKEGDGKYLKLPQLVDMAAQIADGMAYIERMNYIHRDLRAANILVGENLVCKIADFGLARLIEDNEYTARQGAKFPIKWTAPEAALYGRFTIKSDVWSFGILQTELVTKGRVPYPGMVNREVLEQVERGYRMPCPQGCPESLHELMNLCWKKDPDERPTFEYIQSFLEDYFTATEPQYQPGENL

SMILES | Potency [1] | outcome [2]
O=C(Nc1nc2ccccc2n1CCN1CCOCC1)c1cccc([N+](=O)[O-])c1 | inactive | inactive
O=C(NOC[C@H](O)CO)c1ccc(F)c(F)c1Nc1ccc(I)cc1F | inactive | inactive
COc1c(Cl)cc2c([nH]c3cnccc32)c1NC(=O)c1cccnc1C | inactive | inactive
Cc1cc(-c2nnc3n2CCCCC3)c(C)n1-c1ccc(F)cc1 | 34.5 µM (active) | inactive
CS(=O)(=O)Oc1ccc2c(NC(N)=O)c(C(=O)c3ccc(Cl)cc3Cl)oc2c1 | inactive | inactive
Nc1cccc(S(=O)(=O)N2CCCN(S(=O)(=O)c3ccc4c(c3)OCCO4)CC2)c1 | inactive | inactive
CCOc1cc(C=C2C(=O)N(c3ccccc3)N=C2C)cc(Cl)c1OCC(=O)OC | inactive | inactive
Cc1ccc2c(c1)C(=O)[C@@]1(O)CCN(c3ccccc3)C1=N2 | inactive | inactive
CCc1cncnc1N1CCN(Cc2nc3ccc(C(F)(F)F)cc3[nH]2)CC1 | inactive | inactive
O=C(Nc1ccc(F)c(C(F)(F)F)c1)Nc1nnc(-c2ccncc2)s1 | inactive | inactive
